Source: PubChem BioAssay AID504467 (National Center for Advancing Translational Sciences (NCATS), 2011)
Screen size: about 330,000 compounds; about 7,700 (2.3%) were called active. Roughly 26% stayed inconclusive and do not appear here. The list comes from a sample in which actives are over-represented; it also holds similar structures and randomly drawn compounds. Values without a mark were called inactive. Calls come from the whole dose curve; as a rule, active = well fitted inhibition curve with a large enough effect; inconclusive = small, poorly fitted or top-dose-only effect, or effect the other way; inactive = flat fitted curve, though single readings scatter.

Test: qHTS screen for small molecules that inhibit ELG1-dependent DNA repair in human embryonic kidney (HEK293T) cells expressing luciferase-tagged ELG1; note: nearly all actives have a fitted effect of over 55% in size
Settings: HEK293T ELG1-luciferase reporter, luminescence, 16 h, DNA damage induced by 5-fluorouridine; series mostly up to 46.1 µM; activity change, negative = inhibition: at the top concentration
In short: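 Quantitative HTS, concentration-response format. 2,000 cells/well co-treated with 5-fluorouridine and compound, 16 hr in 5% CO2 at 37 °C; ONE-Glo luminescence read after 30 min.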
% is set by controls: 0 for no effect and ±100 for the full control effect; potency is the fitted concentration of half-maximal effect.

| SMILES | activity change, negative = inhibition [%] | Potency |
| --- | --- | --- |
| O=C(CN1C(=O)NC2(CCCCCCC2)C1=O)NCc1ccc(F)cc1 | -2.29 | – |
| COc1ccc(S(=O)(=O)Nc2ccc(S(=O)(=O)N3CCCCC3)cc2)cc1OC | 0.651 | – |
| Cc1ccccc1NC(=O)Cc1nnc(SCC(=O)N2CCN(c3ccccc3)CC2)n1C | 3.86 | – |
| Cc1ccnc(N2CCN(C(=O)CSc3nc4ccccc4nc3N3CCCCC3)CC2)c1 | – | 12.6 µM (active) |
| CCOC(=O)C1CCN(c2ncnc3c2c(-c2ccccc2)cn3-c2ccc(C)cc2)CC1 | – | 14.6 µM (active) |
| O=C(c1ccccc1-c1ccccc1)N1CCOCC1 | 1.69 | – |
| CC(NCC(=O)Nc1cc(Cl)cc(Cl)c1)c1ccccc1 (stereo not drawn) | -8.28 | – |
| Cc1ccccc1NC(=O)CSC1=NCCN1 | -0.143 | – |
| N#Cc1cccc(NC(=O)C2CCCN(C(=O)c3ccc(Cl)cc3)C2)c1 (stereo not drawn) | -29.3 | – |
| CCCCNc1nc2c(c(=O)n(C)c(=O)n2C)n1Cc1cccc(OC)c1 | – | 5.17 µM (active) |
| O=Cc1c(Nc2ccccc2Cl)nc2ccccn2c1=O | 16 | – |
| COC(=O)c1[nH]c2cccc(C)c2c1NC(=O)CN1CCCc2ccccc21 | – | 18.4 µM (active) |
| Cc1cc(C)c2[nH]c(=O)c(CN(Cc3ccccc3)C(=S)NCCCN(C)C)cc2c1 | 13.4 | – |
| CCC(C)n1c(-c2cc(OC)c(OC)c(OC)c2)nc2nc3ccccc3nc21 (stereo not drawn) | – | 14.6 µM (active) |
| O=C(CSCc1ccc(Cl)cc1)N1CCN(Cc2ccc3c(c2)OCO3)CC1 | – | 20.6 µM (active) |
| O=C(Nc1ccc(N2CCOCC2)c(Cl)c1)c1ccc(S(=O)(=O)N2CCOCC2)cc1 | -11.2 | – |
| CCOC(=O)C1=CN(Cc2ccc(Br)cc2)S(=O)(=O)N(C)C1C (stereo not drawn) | 5.04 | – |
| Cn1c(SCC(=O)N2CCCc3ccccc32)nc2ccccc2c1=O | – | 16.4 µM (active) |
| O=C(CCS(=O)(=O)Cc1ccccc1)Nc1ccc2c(c1)OCCO2 | 21.4 | – |
| O=C(CCC(=O)c1cccs1)NCc1ccccc1 | 5.13 | – |
| Cc1cccc(Cn2c(N3CCN(c4ccccc4)CC3)nc3c2c(=O)n(C)c(=O)n3C)c1 | -5.25 | – |
| COc1cccc(OC)c1C(=O)NC(=S)NCc1ccco1 | 14 | – |
| COc1ccc(S(=O)(=O)N2CCCCC2)cc1NC(=O)COc1ccccc1 | -17.4 | – |
| CC1CCN(C(=O)c2cccc(S(=O)(=O)N3CCCc4ccccc43)c2)CC1 | 16 | – |

| SMILES | activity change, negative = inhibition [%] | Potency |
| --- | --- | --- |
| O=C(COC(=O)CN1C(=O)C2CCCCC2C1=O)Nc1ccc(F)c(F)c1F (stereo not drawn) | 0 | – |
| COc1ccc(C)cc1NC(=O)CSc1nnc2ccc(-c3ccccn3)nn12 | -10.6 | – |
| CCn1c(Cc2ccc(OC)cc2)nnc1SCC(=O)Nc1ccc(N2CCOCC2)cc1 | 6.69 | – |
| O=C(NCCS(=O)(=O)N1CCN(c2ccccc2F)CC1)c1ccc(Br)o1 | -0.534 | – |
| CCOC(=O)c1[nH]c2ccc(OC)cc2c1NC(=O)N1CCOCC1 | 12.1 | – |
| O=C(c1cn(-c2ccccc2)nc1-c1cccnc1)N1CCN(S(=O)(=O)c2ccccc2F)CC1 | – | 14.6 µM (active) |
| O=C(CN1C(=O)NC2(CCCCCC2)C1=O)Nc1ccc([N+](=O)[O-])cc1 | 15.8 | – |
| Cc1ccc(S(=O)(=O)NCCC(=O)OCC(=O)N(C)c2ccccc2)cc1 | -14.6 | – |
| CC(C)=CCCC(C)CN1CCC(n2nccc2NC(=O)c2ccccc2)CC1 (stereo not drawn) | -2.86 | – |
| COc1ccc(/C(C)=N/NC(=O)CCC(=O)Nc2ccc(Cl)cc2Cl)c(OC)c1 | -20.7 | – |
| COc1ccc(N2CCN(C(=O)c3ccccc3NC(=O)C3=C(C)OCCS3)CC2)cc1 | 5.9 | – |
| C=CC(COCc1ccccc1)N(CC(=O)OC)S(=O)(=O)c1cc(Br)ccc1OC (stereo not drawn) | -2.49 | – |
| COc1ccccc1C(CNC(=O)c1cccc(S(=O)(=O)Nc2ccc(F)cc2)c1)N(C)C (stereo not drawn) | -1.22 | – |
| CCCCN(C(=O)CSCC(=O)Nc1ccc(OC)cc1)c1c(N)n(CCC)c(=O)[nH]c1=O | -3.97 | – |
| CCOc1ccc(CCNC(=O)COC(=O)c2c(OC)cccc2OC)cc1OCC | -5.36 | – |
| CC(C)n1ncc2c(C(=O)NCc3ccccc3CN(C)C)cc(C3CC3)nc21 | -11.2 | – |
| O=C1COc2ccc(C(=O)COC(=O)c3ccccc3Cl)cc2N1 | -6.7 | – |
| CC(C)C[C@H]1CN=C(Nc2ccccc2)N1CC1CCCCC1 | -13.2 | – |
| COc1ccc(-c2c(-c3cc(OC)cc(OC)c3)n(C)c3ccc(-c4ccn[nH]4)cc23)cc1 | – | 6.51 µM (active) |
| CCc1ccc(NC(=O)CN2C(=O)COc3ccc(S(=O)(=O)N4CCCC4)cc32)cc1 | 1.71 | – |
| CN(C(=O)Cn1nnc(-c2ccc(F)cc2)n1)C1CCS(=O)(=O)C1 (stereo not drawn) | -4.84 | – |
| COC(=O)c1cc(NC(=O)c2ccco2)ccc1N1CCOCC1 | 27.5 | – |
| NS(=O)(=O)c1ccc(CCNC(=O)CNC(=O)Cc2ccccc2)cc1 | 1.47 | – |
| COc1ccccc1NC(=O)C1=C(C)NC2=C(C(=O)CCC2)C1c1ccc(C)o1 (stereo not drawn) | -9.66 | – |
